Assay results: the supplement of paper PMC4022240
± gives the standard deviation.

T1: HaloTag-ATRX ADD domain (163-292)
T1 chain: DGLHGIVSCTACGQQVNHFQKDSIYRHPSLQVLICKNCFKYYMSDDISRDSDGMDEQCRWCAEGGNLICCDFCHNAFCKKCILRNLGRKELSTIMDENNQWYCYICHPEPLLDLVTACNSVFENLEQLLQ


Target: T1, HaloTag-ATRX ADD domain (163-292)
Experiment: peptide microarray binding signal (635 nm), min-max normalized on array (fraction of array maximum); higher = stronger binding
Conditions: peptide region: Unmod H2B variant; binder concentration: 50 nM
Summary of the method: (§1)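 An Axon GenePix 4000B scanned the arrays at 635 nm for signal and at 532 nm to catch misprints. Those arrays held histone 13-mer peptide–cellulose conjugates printed in triplicate on nitrocellulose with a Cy3 tracer, blocked overnight at 4°C and probed for 1 h at 4°C with biotin-labelled HaloTag reader fusions (10 nM to 1 μM) plus streptavidin-Alexa Fluor 647 or with rabbit histone antibodies (1:10,000 to 1:2,000) plus anti-rabbit Alexa 647. Each binding signal is a triplicate-spot mean intensity, scaled min-max within its library.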

| Binder | peptide microarray binding signal |
| --- | --- |
| YSKRSTISSREIQ [Unmod H2B variant Y S K R S T I S S R E I Q] | 0.01006 ± 2.8e-05 |
| DGKKRKRSRKESY [Unmod H2B variant D G K K R K R S R K E S Y] | 0.00834 ± 0.00013 |
| KRTRKESYSIYIY [Unmod H2B variant K R T R K E S Y S I Y I Y] | 0.015 ± 0.0008 |
| NSFVNDIFERIAG [Unmod H2B variant N S F V N D I F E R I A G] | 0.00721 ± 0.00059 |
| GISSKAMSIMNSF [Unmod H2B variant G I S S K A M S I M N S F] | 0.0103 ± 0.00033 |
| EGKKRKRTRKESY [Unmod H2B variant E G K K R K R T R K E S Y] | 0.00661 ± 0.00023 |
| KAQKKDGKKRKRS [Unmod H2B variant K A Q K K D G K K R K R S] | 0.0176 ± 0.012 |
| AMSIMNSFVTDIF [Unmod H2B variant A M S I M N S F V T D I F] | 0.0108 ± 0.0002 |
| VHPDTGISSKAMG [Unmod H2B variant V H P D T G I S S K A M G] | 0.009373 ± 4.6e-05 |
| IAGEASRLAHYNK [Unmod H2B variant I A G E A S R L A H Y N K] | 0.0147 ± 0.00017 |

Same assay, conditions: peptide region: Unmod H2B variant; binder concentration: 500 nM

| Binder | peptide microarray binding signal |
| --- | --- |
| YSKRSTISSREIQ [Unmod H2B variant Y S K R S T I S S R E I Q] | 0.0303 ± 0.0022 |
| DGKKRKRSRKESY [Unmod H2B variant D G K K R K R S R K E S Y] | 0.00714 ± 0.00021 |
| KRTRKESYSIYIY [Unmod H2B variant K R T R K E S Y S I Y I Y] | 0.0228 ± 0.0011 |
| NSFVNDIFERIAG [Unmod H2B variant N S F V N D I F E R I A G] | 0.00671 ± 0.00013 |
| GISSKAMSIMNSF [Unmod H2B variant G I S S K A M S I M N S F] | 0.0293 ± 0.0012 |
| EGKKRKRTRKESY [Unmod H2B variant E G K K R K R T R K E S Y] | 0.0101 ± 0.00031 |
| KAQKKDGKKRKRS [Unmod H2B variant K A Q K K D G K K R K R S] | 0.00876 ± 0.00031 |
| AMSIMNSFVTDIF [Unmod H2B variant A M S I M N S F V T D I F] | 0.0253 ± 0.001 |
| VHPDTGISSKAMG [Unmod H2B variant V H P D T G I S S K A M G] | 0.0173 ± 0.0018 |
| IAGEASRLAHYNK [Unmod H2B variant I A G E A S R L A H Y N K] | 0.0384 ± 0.0025 |

Target: HaloTag-ING2 PHD (mouse Ing2 200-280)
Experiment: as above
Conditions: peptide region: Unmod H2B variant; binder concentration: 10 nM
Summary of the method: as §1

| Binder | peptide microarray binding signal |
| --- | --- |
| YSKRSTISSREIQ [Unmod H2B variant Y S K R S T I S S R E I Q] | 0.0109 ± 0.00062 |
| DGKKRKRSRKESY [Unmod H2B variant D G K K R K R S R K E S Y] | 0.00221 ± 3.8e-05 |
| KRTRKESYSIYIY [Unmod H2B variant K R T R K E S Y S I Y I Y] | 0.00716 ± 0.00018 |
| NSFVNDIFERIAG [Unmod H2B variant N S F V N D I F E R I A G] | 0.00364 ± 0.00012 |
| GISSKAMSIMNSF [Unmod H2B variant G I S S K A M S I M N S F] | 0.011 ± 0.0025 |
| EGKKRKRTRKESY [Unmod H2B variant E G K K R K R T R K E S Y] | 0.00251 ± 0.00012 |
| KAQKKDGKKRKRS [Unmod H2B variant K A Q K K D G K K R K R S] | 0.00275 |
| AMSIMNSFVTDIF [Unmod H2B variant A M S I M N S F V T D I F] | 0.01188 ± 7.7e-05 |
| VHPDTGISSKAMG [Unmod H2B variant V H P D T G I S S K A M G] | 0.0154 ± 0.0017 |
| IAGEASRLAHYNK [Unmod H2B variant I A G E A S R L A H Y N K] | 0.0361 ± 0.0036 |

Same assay, conditions: peptide region: Unmod H2B variant; binder concentration: 100 nM

| Binder | peptide microarray binding signal |
| --- | --- |
| YSKRSTISSREIQ [Unmod H2B variant Y S K R S T I S S R E I Q] | 0.0429 ± 0.0047 |
| DGKKRKRSRKESY [Unmod H2B variant D G K K R K R S R K E S Y] | 0.00454 ± 0.00011 |
| KRTRKESYSIYIY [Unmod H2B variant K R T R K E S Y S I Y I Y] | 0.0159 ± 0.0033 |
| NSFVNDIFERIAG [Unmod H2B variant N S F V N D I F E R I A G] | 0.003827 ± 3.3e-05 |
| GISSKAMSIMNSF [Unmod H2B variant G I S S K A M S I M N S F] | 0.0429 ± 0.016 |
| EGKKRKRTRKESY [Unmod H2B variant E G K K R K R T R K E S Y] | 0.00326 ± 0.0001 |
| KAQKKDGKKRKRS [Unmod H2B variant K A Q K K D G K K R K R S] | 0.00461 ± 0.00031 |
| AMSIMNSFVTDIF [Unmod H2B variant A M S I M N S F V T D I F] | 0.0239 ± 0.0025 |
| VHPDTGISSKAMG [Unmod H2B variant V H P D T G I S S K A M G] | 0.0346 ± 0.0034 |
| IAGEASRLAHYNK [Unmod H2B variant I A G E A S R L A H Y N K] | 0.0742 ± 0.0014 |

Target: anti-H3K4me3 antibody ab8580
Experiment: as above
Conditions: peptide region: Unmod H2B variant; binder concentration: 1:2,000 dilution
Summary of the method: as §1

| Binder | peptide microarray binding signal |
| --- | --- |
| YSKRSTISSREIQ [Unmod H2B variant Y S K R S T I S S R E I Q] | 0.00225 ± 0.00019 |
| DGKKRKRSRKESY [Unmod H2B variant D G K K R K R S R K E S Y] | 0.000623 ± 2e-05 |
| KRTRKESYSIYIY [Unmod H2B variant K R T R K E S Y S I Y I Y] | 0.000529 ± 1.4e-05 |
| NSFVNDIFERIAG [Unmod H2B variant N S F V N D I F E R I A G] | 0.00198 ± 0.00015 |
| GISSKAMSIMNSF [Unmod H2B variant G I S S K A M S I M N S F] | 0.00194 ± 0.00057 |
| EGKKRKRTRKESY [Unmod H2B variant E G K K R K R T R K E S Y] | 0.000378 ± 3.9e-06 |
| KAQKKDGKKRKRS [Unmod H2B variant K A Q K K D G K K R K R S] | 0.000415 ± 4.2e-06 |
| AMSIMNSFVTDIF [Unmod H2B variant A M S I M N S F V T D I F] | 0.00882 ± 0.0011 |
| VHPDTGISSKAMG [Unmod H2B variant V H P D T G I S S K A M G] | 0.00563 ± 0.0004 |
| IAGEASRLAHYNK [Unmod H2B variant I A G E A S R L A H Y N K] | 0.00521 ± 0.00045 |

Same assay, conditions: peptide region: Unmod H2B variant; binder concentration: 1:10,000 dilution

| Binder | peptide microarray binding signal |
| --- | --- |
| YSKRSTISSREIQ [Unmod H2B variant Y S K R S T I S S R E I Q] | 0.00211 ± 6.7e-05 |
| DGKKRKRSRKESY [Unmod H2B variant D G K K R K R S R K E S Y] | 0.000628 ± 6.7e-06 |
| KRTRKESYSIYIY [Unmod H2B variant K R T R K E S Y S I Y I Y] | 0.0016 ± 5.3e-05 |
| NSFVNDIFERIAG [Unmod H2B variant N S F V N D I F E R I A G] | 0.002339 ± 2.1e-05 |
| GISSKAMSIMNSF [Unmod H2B variant G I S S K A M S I M N S F] | 0.00228 ± 0.00014 |
| EGKKRKRTRKESY [Unmod H2B variant E G K K R K R T R K E S Y] | 0.000913 ± 1.6e-05 |
| KAQKKDGKKRKRS [Unmod H2B variant K A Q K K D G K K R K R S] | 0.00103 ± 2.1e-05 |
| AMSIMNSFVTDIF [Unmod H2B variant A M S I M N S F V T D I F] | 0.0132 ± 0.00021 |
| VHPDTGISSKAMG [Unmod H2B variant V H P D T G I S S K A M G] | 0.00964 ± 0.0005 |
| IAGEASRLAHYNK [Unmod H2B variant I A G E A S R L A H Y N K] | 0.00633 ± 0.00022 |

Target: anti-H3K9me3 antibody ab8898
Experiment: as above
Conditions: peptide region: Unmod H2B variant; binder concentration: 1:2,000 dilution
Summary of the method: as §1

| Binder | peptide microarray binding signal |
| --- | --- |
| YSKRSTISSREIQ [Unmod H2B variant Y S K R S T I S S R E I Q] | 0.00103 ± 2.2e-05 |
| DGKKRKRSRKESY [Unmod H2B variant D G K K R K R S R K E S Y] | 0.000151 ± 1.6e-06 |
| KRTRKESYSIYIY [Unmod H2B variant K R T R K E S Y S I Y I Y] | 0.000468 ± 1.2e-05 |
| NSFVNDIFERIAG [Unmod H2B variant N S F V N D I F E R I A G] | 0.00074 ± 6.4e-06 |
| GISSKAMSIMNSF [Unmod H2B variant G I S S K A M S I M N S F] | 0.000936 ± 5e-05 |
| EGKKRKRTRKESY [Unmod H2B variant E G K K R K R T R K E S Y] | 0.000302 ± 1.5e-05 |
| KAQKKDGKKRKRS [Unmod H2B variant K A Q K K D G K K R K R S] | 0.000227 |
| AMSIMNSFVTDIF [Unmod H2B variant A M S I M N S F V T D I F] | 0.00523 ± 0.00065 |
| VHPDTGISSKAMG [Unmod H2B variant V H P D T G I S S K A M G] | 0.00272 ± 6.5e-05 |
| IAGEASRLAHYNK [Unmod H2B variant I A G E A S R L A H Y N K] | 0.00217 ± 5.9e-05 |

Same assay, conditions: peptide region: Unmod H2B variant; binder concentration: 1:10,000 dilution

| Binder | peptide microarray binding signal |
| --- | --- |
| YSKRSTISSREIQ [Unmod H2B variant Y S K R S T I S S R E I Q] | 0.0015 ± 2.5e-05 |
| DGKKRKRSRKESY [Unmod H2B variant D G K K R K R S R K E S Y] | 0.000461 |
| KRTRKESYSIYIY [Unmod H2B variant K R T R K E S Y S I Y I Y] | 0.0011 ± 1.1e-05 |
| NSFVNDIFERIAG [Unmod H2B variant N S F V N D I F E R I A G] | 0.001614 ± 1.6e-05 |
| GISSKAMSIMNSF [Unmod H2B variant G I S S K A M S I M N S F] | 0.00144 ± 2.8e-05 |
| EGKKRKRTRKESY [Unmod H2B variant E G K K R K R T R K E S Y] | 0.000404 ± 4.4e-06 |
| KAQKKDGKKRKRS [Unmod H2B variant K A Q K K D G K K R K R S] | 0.000692 ± 7.3e-06 |
| AMSIMNSFVTDIF [Unmod H2B variant A M S I M N S F V T D I F] | 0.00571 ± 0.00035 |
| VHPDTGISSKAMG [Unmod H2B variant V H P D T G I S S K A M G] | 0.00283 ± 4.9e-05 |
| IAGEASRLAHYNK [Unmod H2B variant I A G E A S R L A H Y N K] | 0.00259 ± 4.6e-05 |
